Source: PubChem BioAssay
FLuc modulator = inhibits or activates purified firefly luciferase, miR-21 counter-screen; P08659; purified FLuc, Km substrates, luminescence inhibition; Potency, µM (series often up to 57.5 µM), actives largely listed as inhibitors; actives 6.9% (n = 360,000); further: nearly all actives have a fitted effect of over 55% in size
Target sequence (P08659 whole entry, looked up): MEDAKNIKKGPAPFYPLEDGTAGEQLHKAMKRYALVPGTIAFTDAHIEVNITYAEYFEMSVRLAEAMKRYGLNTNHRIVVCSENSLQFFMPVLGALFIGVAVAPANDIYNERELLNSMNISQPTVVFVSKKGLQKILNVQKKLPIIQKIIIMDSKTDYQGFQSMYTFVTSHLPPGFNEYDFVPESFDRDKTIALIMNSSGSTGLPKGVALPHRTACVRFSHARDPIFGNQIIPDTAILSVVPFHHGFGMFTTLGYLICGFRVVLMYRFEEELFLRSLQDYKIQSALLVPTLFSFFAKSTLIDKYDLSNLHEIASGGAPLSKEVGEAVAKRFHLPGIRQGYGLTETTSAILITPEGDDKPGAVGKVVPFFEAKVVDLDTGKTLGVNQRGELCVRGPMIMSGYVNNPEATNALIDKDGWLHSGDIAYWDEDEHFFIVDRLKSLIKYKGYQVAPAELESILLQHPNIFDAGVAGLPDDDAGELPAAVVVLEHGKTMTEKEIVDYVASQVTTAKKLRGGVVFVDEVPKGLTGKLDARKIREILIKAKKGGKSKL
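Purified P. pyralis luciferase (10nM final) with 10uM D-luciferin and 10uM ATP (Km levels) in 50mM Tris acetate pH 7.5, 10mM Mg acetate, 0.01% Tween-20, 0.05% BSA; qHTS 6-point titration, ~60 µM downward; luminescence read.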
ELG1 DNA repair = inhibitors of ELG1-dependent DNA repair in HEK293T cells; actives 2.3% (n = 330,000); Potency, µM (highest dose often 46.1 µM), actives largely listed as inhibitors; HEK293T ELG1-luciferase reporter, luminescence, 16 h; DNA damage induced by 5-fluorouridine; further: nearly all actives have a fitted effect of over 55% in size
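In this reporter screen, reduction of luminescence relative to DMSO vehicle indicated activity. Compounds and 5-fluorouridine were added together to 2,000 cells per well, incubated for 16 hr at 37 °C, then developed with ONE-Glo.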
SMN2 splice up = increases expression of the SMN2 splice variant. HEK293 SMN2-luciferase splicing reporter, luminescence, 30-36 h. actives 2.8% (n = 210,000). AID 1458. Potency, µM (top dose mostly 46.1 µM), usual class: activators; further: nearly all actives have a fitted effect of over 55% in size
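HEK293 cells carry an SMN2 […]–luciferase reporter in which exon 7 inclusion puts luciferase in frame. Cells were plated 10-12 h before compound addition, then incubated 30-36 h at 37C. ONE-Glo luminescence was read; sodium butyrate at 4.5 mM final served as control.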
NPC1 promoter act = activates the NPC1 promoter; actives 2.4% (n = 320,000); Potency, µM (series often up to 9.22 µM), usual class: activators; Huh7 NPC1 promoter luciferase reporter, 24 h; further: nearly all actives have a fitted effect of over 60% in size
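NPC1 promoter–luciferase Huh7 cells; 24 h compound; luminescence.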
Rab9 prom act = activators of Rab9 promoter; Huh7 Rab9 promoter-luciferase reporter, luminescence, 24 h; Potency, µM (titrated, usually from 9.22 µM), usual class: activators; actives 2.8% (n = 320,000); AID 485297; further: nearly all actives have a fitted effect of over 60% in size
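Rab9 promoter-driven luciferase in stably transfected Huh7 cells; 1500 cells/well rested 2 h, exposed to compound in DMSO for 24 h at 37 °C, 5% CO2. Luminescence read 10 min after adding luciferase reagent at ambient temperature.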
ELG1 genotoxic = inducers of genotoxicity in HEK293T ELG1-luciferase cells | Potency, µM (series often up to 46 µM), usual class: activators | actives 1.3% (n = 330,000) | HEK293T ELG1-luciferase reporter, luminescence, 16 h | AID 504466; further: nearly all actives have a fitted effect of over 60% in size
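16 hr compound incubation (37 °C, 5% CO2) of HEK293T cells carrying luciferase-tagged ELG1; luciferase then measured by ONE-Glo luminescence after 30 min at RT.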
Numbers stand for hits; 0 = inactive; ? = inconclusive; - = not tested or not shown; [ ] = dose if it differs, or a comment. An excerpt weighted towards active compounds, which were near 9.3% of everything screened. The call rests on the fitted dose curve; in most records, active means well fitted curve in the direction sought with a large enough effect; inconclusive means small, poorly fitted or top-dose-only effect, or another doubt; inactive means no such curve, though single readings can be large; an effect the other way counts as inactive or inconclusive.

SMILES	FLuc modulator	ELG1 DNA repair	SMN2 splice up	NPC1 promoter act	Rab9 prom act	ELG1 genotoxic
CC(NC(=O)CN1CCN(c2ccccc2F)CC1)c1ccccc1 (stereo unspecified)	0	0	-	0	0	0
CSc1ccc(CCNC(=O)c2cnc3c(C)cccn3c2=O)cc1	0	-	-	-	-	-
COc1ccc(C(=O)N(C)C2CCCCC2)cc1S(=O)(=O)N1CCOCC1	0	0	-	0	0	0
CCOC(=O)c1ccc(NC(=O)CCc2nc(-c3ccccc3)no2)cc1	0	26µM	-	0	0	0
O=C(CN1CCCC1)Nc1ccc(NC(=O)Nc2ccccc2Cl)cc1	21µM	?	0	0	0	?
COC(=O)c1sccc1NC(=O)Nc1cccc(C(C)=O)c1	7.6µM	0	-	0	0	0
C/C(=N/NS(=O)(=O)c1ccc(C)cc1)c1c[nH]c2ccccc12	0	0	-	0	0	0
Cc1ccc(C)c(S(=O)(=O)NCc2ccc(C(=O)N3CCCCC3C)cc2)c1 (stereo unspecified)	0	?	0	0	0	0
O=C(Nc1ccccc1)c1cc2ccc3ccccc3c2s1	5.36µM	?	-	?	?	?
COc1ccccc1N(C)S(=O)(=O)c1ccc(C(=O)Nc2ccc(C(N)=O)cc2)cc1	-	?	-	-	-	0
CCOC(=O)C1CCN(CC(=O)N2CCCc3c2c(=O)oc2ccc(OCc4ccccc4)cc32)CC1	0	-	0	-	-	-
C=CCN=Cc1sc2ccc(OCC)cc2c1O	8.5µM	?	-	3.2µM	2.8µM	?
COc1ccc(-c2[nH]ncc2/C=C(\C#N)C(=O)NC2CC2)cc1	0	18.4µM	0	0	0	0
CNc1nc2c(-c3ccc(Cl)cc3)nnn2c2ccccc12	0	?	-	0	0	?
CC1CCc2c(sc3nc(CN4CCOCC4)nc(NS(=O)(=O)c4cccc([N+](=O)[O-])c4)c23)C1 (stereo unspecified)	0	?	0	0	0	0
Cc1ccc2nc(SCC(=O)Nc3cccc(S(=O)(=O)N(C)C)c3)[nH]c2c1	?	?	0	0	0	0
CC(/C=N/NC(=O)CSc1n[nH]c(=O)[nH]c1=O)=C\c1ccccc1	15µM	0	-	0	0	0
CC(C)N(Cc1nc(-c2ccccc2)no1)C(=O)c1ccc(Cl)cc1	0	0	0	0	0	0
COC(=O)c1[nH]c2ccc(C)cc2c1NC(=O)CN1CCN(Cc2ccccc2)CC1	0	8.2µM	0	0	0	0
Cc1ccc(Cc2nc(-c3ccccn3)no2)cc1	11µM	?	13µM	1.8µM	3.2µM	?
CCOc1ccc(C(=O)/C=C/Nc2ccc(S(=O)(=O)Nc3onc(C)c3C)cc2)cc1	15.1µM	?	?	0	0	?
CCN1C(=O)c2ccc(C(=O)Nc3cccc(C(=O)O)c3)cc2C1=O	0.27µM	0	-	0	?	0
Cc1cc(C)c2c(N)c(C(=O)c3ccc(Cl)cc3Cl)sc2n1	0	10.3µM	0	0	0	0
COc1ccccc1/C=C/c1ccc2cccc(O)c2n1	4.8µM	?	-	?	?	21µM
Cc1cccc(-n2ccnc2SCC(=O)Nc2nccs2)c1	?	?	-	?	3.5µM	0
SMILES	FLuc modulator	ELG1 DNA repair	SMN2 splice up	NPC1 promoter act	Rab9 prom act	ELG1 genotoxic
O=C(Cn1c(=O)sc2ccccc21)NCc1ccccn1	?	?	11µM	0	0	18µM
CN(C)c1ccc(Nc2ncnc3ccc(Br)cc23)cc1	?	8.2µM	-	?	0	0
Oc1ccc(/C=N/Nc2ccnc3cc(Cl)ccc23)cc1O	17µM	0	-	0	0	?
O=C(NCCN1CCCCC1)c1c(O)c2ccccc2[nH]c1=O	0	?	0	0	0	0
N/C(=N\OC(=O)c1ccc2c(c1)OCO2)c1cccc(Br)c1	0.13µM	?	-	?	4.5µM	?
Cc1ccc2[nH]c3ccccc3c(=O)c2c1	17µM	?	-	?	0	0
C/C(=N/NC(=O)c1ccncc1)c1ccccc1	0	?	-	0	0	0
CC(=O)N1CCN(c2ccc(NC(=O)c3ccco3)cc2)CC1	17µM	?	-	?	?	?
CCOC(=O)N1CCC(Nc2c(N3CCN(c4cccc(C(F)(F)F)c4)CC3)c(=O)c2=O)CC1	0	18.4µM	0	0	0	0
Cc1ccccc1C(=O)N1CCN(c2ccc(NC(=S)NC(=O)c3cccs3)cc2)CC1	0	21µM	0	0	0	0
COc1ccc(S(=O)(=O)Nc2cccc(-c3ccc4nncn4n3)c2)cc1F	0	0	0	0	0	0
COC(=O)/C(C#N)=C/c1cc(C)sc1C	0	0	-	0	0	0
O=C(Nc1ccc([N+](=O)[O-])cc1)Nc1ccc2c(c1)OCCO2	2.1µM	?	6.3µM	1µM	0.79µM	0
N/C(=N\OC(=O)c1ccccc1Cl)c1cccnc1	4.3µM	?	16µM	3.5µM	?	?
COc1ccc2o/c(=N/NC(=O)c3cccs3)c(C(N)=O)cc2c1	?	?	14µM	?	?	0
Cc1c(O)ccc(/C=N/Nc2nc(-c3cccnc3)nc3ccccc23)c1O	3.4µM	5.2µM	-	0	0	0
Cc1ccc(-c2nc3ccccc3s2)cc1NC(=S)NC(=O)c1ccccc1	9.53µM	?	0	0	0	?
COC(=O)c1ccccc1N=Nc1c(N)n[nH]c1N	0	0	-	0	0	0
N#CCC(=O)Nc1ccc(C(=O)Nc2cccnc2)cc1	0	0	-	0	0	0
CCCCn1c(NCCN(C)C)nc2c1c(=O)[nH]c(=O)n2C	0	0	0	0	0	0
Cc1ccc(-c2nc3ccccc3s2)cc1NC(=O)c1cc(-n2cnnc2)ccc1Cl	1.51µM	?	0	0	0	?
O=C(Nc1ccc2c(c1)C(=O)NC2=O)c1ccc(S(=O)(=O)N2CCCC2)cc1	0	0	0	0	0	0
O=C(CN1C(=O)NC2(CCCc3ccccc32)C1=O)NC1CCCCC1 (stereo unspecified)	0	0	-	0	0	0
c1ccc(-c2nn[nH]n2)cc1	0	0	-	0	0	0
CCOC(=O)CC(=O)CSc1nc2sc(C)cc2c(=O)n1Cc1ccco1	0	?	-	0	0	0
SMILES	FLuc modulator	ELG1 DNA repair	SMN2 splice up	NPC1 promoter act	Rab9 prom act	ELG1 genotoxic
Cc1ccccc1OCC(=O)N/N=C/c1ccc(N(C)C)cc1	?	0	0	0	0	0
CCCNc1[nH]c(=O)n(C)c(=O)c1N=O	0	0	0	0	0	0
O=C(OCC1CC(c2ccccc2)=NO1)c1ccco1 (stereo unspecified)	7.6µM	0	-	0	0	0
CN1C(=O)/C(=C/c2cn(CC(=O)N3CCCCC3)c3ccccc23)NC1=S	0	0	-	0	0	0
Cc1ccc2nc(N/C(=N/S(=O)(=O)c3ccc(F)cc3F)c3ccccc3)sc2c1	?	?	-	0	0	0
Cc1ccccc1NC(=O)c1nc2nccc(C)n2n1	?	?	14µM	?	3.5µM	?
